Test results as given in PubChem BioAssay AID720532 (National Center for Advancing Translational Sciences (NCATS), 2013).
Several values for one entry are separate records, joined by “and”; a condition that tells them apart may be missing. Equal values may be shown once. Among all 18,000 compounds or so, about 1,200 (6.7%) were called active. A call without a number means that no potency is given here. Inconclusive results (about 16%) are left out. This is one part of a sample in which actives are shown more often than they occur. Unmarked numbers belong to inactive results. Calls come from the whole dose curve; tested in HEK293 cells.

Test: qHTS for Inhibitors of binding or entry into cells for Marburg Virus
Settings: Marburg virus pseudotype entry/binding inhibition, cell-based; series mostly up to 49.2 µM
Potency is the fitted concentration of half-maximal effect.

SMILES	Potency	activity change, negative = inhibition
CC(=O)OC[C@H]1O[C@H](C#CC2=CCCCC2)C=C[C@H]1OC(C)=O		-20.8% [at 8.59 µM]
COc1ccc(CC(N)C(=O)NC2C(O)[C@H](n3cnc4c(N(C)C)ncnc43)O[C@@H]2CO)cc1 (stereo partly drawn)	3.98 µM (active)	
COC(=O)Nc1nc2ccc(Sc3ccccc3)cc2[nH]1		-40.1% [at 17.8 µM]
CC(C)CNc1cccc2c1S(=O)(=O)N[C@H](CC(C)C)CO2		inactive
N#Cc1cccc(CS(=O)(=O)c2nnnn2-c2cc(C(F)(F)F)cc(C(F)(F)F)c2)c1		inactive
CC1(OC(=O)c2ccc(Cl)nc2)C(=O)Cc2cc(-c3ccsc3)ncc2C1=O (stereo not drawn)		-19.4% [at 8.59 µM]
CC12C=C(C=Cc3ccc(F)cc3)C(C)(C1)C(c1ccc(F)cc1)CC2=O (stereo not drawn)		8.67% [at 8.59 µM]
CC[C@H]1C[C@H](C=CCC(C(=O)OC)C(=O)OC)OP(=O)(OC)O1 (stereo partly drawn)		inactive
C=CCOC(=O)NC(c1ccc(F)c(F)c1)C(C(=O)COC)C(=O)OC (stereo not drawn)		inactive
C[C@@H]1CC2=CCCC2[C@]2(O1)C(=O)N(CC1CC1)c1cccc(Br)c12 (stereo partly drawn)		72.4% [at 8.59 µM]
CC(C)(C)OC(=O)NCCCCC1=CC2=CC(=O)C(C)(OC(=O)c3cccs3)C(=O)C2=CO1 (stereo not drawn)		inactive
CN1CCCC1CCO[C@@](C)(c1ccccc1)c1ccc(Cl)cc1 (stereo partly drawn)	10 µM (active)	
CC(C)(C)OC(=O)NCCCC1=CC2=CC(=O)C(C)(OC(=O)c3ccco3)C(=O)C2=CO1 (stereo not drawn)		inactive
CSc1ccccc1N1CCN(CCCCCC(=O)NC2CCCc3ccccc32)CC1 (stereo not drawn)	10 µM (active)	
CCOC(=O)CN1C(=O)N[C@@H](c2ccc(Br)cc2)C(C(C)=O)=C1C		inactive
O=C(c1ccc(F)cc1)C1CCN(CCCCc2ccccc2)CC1	15.8 µM (active)	
CCCCCCCC[C@@H](O)/C=C/C=C/C=C\[C@@H](O)CCCC(=O)O		inactive
CCOC(=O)N1CCC(N2CCOc3ccc(CN4CCC(O)(c5cccnc5)CC4)cc3C2)CC1		inactive
COc1ccc([C@]23Cc4ccccc4[C@H](O2)c2c(c4ccc(OC)cc4oc2=O)O3)cc1		-9.62% [at 8.59 µM]
CC(C)=CCC[C@]1(C)[C@@H](CC=C(C)C)C[C@@]2(CC=C(C)C)C(=O)[C@]1(C(=O)C(C)C)C(=O)C(CC=C(C)C)=C2O	15.8 µM (active)	
CC1C(=O)N(Cc2cn(Cc3ccco3)nn2)CCS(=O)(=O)N1Cc1ccc(-c2cccc(CO)c2)cc1 (stereo not drawn)		inactive
COc1cc2c(c(OC)c1OC)CC(C)=C(C)CC2NC(=O)C(F)(F)F (stereo not drawn)		-9.07% [at 8.59 µM]
COCCNc1ncnc2ccc(-c3ccccc3CN(C)C)cc12		inactive
COc1ccc(C2=C(N3CCc4ccccc43)C(=O)NC2=O)cc1		inactive
CCOC(OCC)OCC		inactive
COc1ccc2c(c1)O[C@@H](c1ccc3c(c1)OCO3)[C@H](OC(=O)NCc1ccco1)C2=O		inactive

SMILES	Potency	activity change, negative = inhibition
CC[C@H](C)[C@@H](NC(=O)O[C@@H]1C(=O)c2cc(OC)ccc2O[C@H]1c1cccc(OC)c1)C(=O)OC		inactive
Cc1cc2oc(=O)cc(CN(C)Cc3ccccc3)c2cc1Cl		inactive
N#Cc1c(Cl)c(Cl)c(Cl)c(C#N)c1Cl	1.12 µM (active)	
COc1ccc(-c2nc(-c3ccccc3)oc2Nc2ccc3ccccc3c2)cc1		inactive
COCCN1C(=O)N[C@@H](c2ccccc2)C(C(=O)OC)=C1C		inactive
COc1ccccc1C1CN(CCNC(=O)C2=CCCC2)Cc2ccccc2O1 (stereo not drawn)		inactive
CCOC(=O)Cn1c(=O)sc2cccc(Cl)c21		inactive
CCCN(C/C=C/I)C1CCc2ccc(O)cc2C1 (stereo not drawn)		inactive
CCN(CCNC(=O)[C@H]1C=C(OC)C(=O)C[C@@H]2c3ccccc3C[C@]12C)C(C)=O		0.4% [at 8.59 µM]
Cc1cccc(CN2CCN(C3CN(Cc4cn(Cc5ccccc5F)nn4)S(=O)(=O)C3)CC2)c1 (stereo not drawn)		inactive
COC(=O)C1=C(C)N(Cc2ccccc2)C(=NCCc2ccc([N+](=O)[O-])cc2)NC1c1cccc(F)c1 (stereo not drawn)		9.24% [at 8.59 µM]
CC(C)[C@H]1COCCS(=O)(=O)N1Cc1ccccc1-c1cccc2c1sc1ccccc12		inactive
COc1ccc2c(c1)O[C@@H](c1ccc3c(c1)OCO3)[C@H](OC(=O)NCCc1ccc(OC)c(OC)c1)C2=O		inactive
CN1CCN2c3ccccc3Cc3ccccc3[C@@H]2C1	15.8 µM (active)	
COC(=O)CCCC1=CC2=C(c3ccccc3)C(=O)C(C)(OC(=O)C3CCCC3)C(=O)C2=CN1c1ccc(OC)cc1 (stereo not drawn)		-5.26% [at 8.59 µM]
Cc1c(S(=O)(=O)O)oc2c1C(=O)C(=O)c1c-2ccc2c1CCCC2(C)C		inactive
Nc1ncnc2c1ncn2C1CC(O)C(CO)O1 (stereo not drawn)		inactive
O=C(C1CCCCC1)N1C[C@@H](n2cc(C3CC3)nn2)[C@@H](O)C[C@@H]1c1ccccc1		inactive
OCCN1CCN(CC/C=C2\c3ccccc3Sc3ccc(C(F)(F)F)cc32)CC1	12.6 µM (active)	
COc1cccc(CC(=O)N2CCc3nc(COc4ccccc4)c4c(c3C2)CO[C@@H](C)C4)c1		-8.64% [at 8.59 µM]
CC[C@@H]1CN2CC[C@@H]1C[C@H]2[C@H](O)c1ccnc2ccc(OC)cc12	31.6 µM (active)	
NNc1nnc(Cc2ccncc2)c2ccccc12	11.2 µM (active)	
COc1ccccc1-c1ccnc(-n2ncc(C(=O)NCCc3ccncc3)c2C)n1		inactive
CCCCCCCC/C=C\CCCCCCCC(=O)NCC(=O)O		inactive
COC(=O)C/C=C/[C@@H](C)[C@H](NC(=O)OCC(Cl)(Cl)Cl)c1ccccc1		inactive
COC(=O)C=C[C@H]1c2ccccc2[C@@H](OC)[C@@H]1C		16.3% [at 8.59 µM] and -4.37% [at 8.59 µM]

SMILES	Potency	activity change, negative = inhibition
CO[C@H]1[C@H](NC(=O)C(C)C)c2ccccc2C12CCN(Cc1cnc(N(C)C)s1)CC2		inactive
CN1CCC[C@@H]1CCO[C@](C)(c1ccccc1)c1ccc(Cl)cc1	14.1 µM (active) and 28.2 µM (active)	
CC[C@H](C)[C@H](NC(=O)[C@H](Cc1ccc(O)cc1)NC(=O)[C@@H](NC(=O)[C@H](CCCN=C(N)N)NC(=O)[C@@H](N)CC(=O)O)C(C)C)C(=O)N[C@@H](Cc1cnc[nH]1)C(=O)N1CCC[C@H]1C(=O)N[C@@H](Cc1ccccc1)C(=O)O		inactive
COc1ccc2[nH]cc(CCNc3nc(-c4cccc(NS(C)(=O)=O)c4)nc4ccccc34)c2c1		inactive
COC(=O)Nc1nc2ccc(Oc3ccc(NC(=O)Nc4cccc(Cl)c4)cc3)cc2[nH]1	4.99 µM (active)	
C[C@H]1Cc2c(COc3ccccc3)nc3c(c2CO1)CN(C(=O)Nc1cccc(C#N)c1)CC3		2.49% [at 8.59 µM] and 20.7% [at 8.59 µM]
CC(Nc1oc(-c2ccccc2)nc1-c1ccccc1)c1ccccc1 (stereo not drawn)		inactive
CCN1C(=S)NC(c2cccc(C(F)(F)F)c2)C(C(=O)OC)=C1C (stereo not drawn)		95.8% [at 8.59 µM]
C=CCCN(Cc1ccccc1)S(=O)(=O)c1ccccc1Br		inactive
C[C@@H]1C(c2ccccc2)=Cc2[nH]c(=O)[nH]c2C[C@@H]1C(=O)N1CCCC1		7.81% [at 8.59 µM]
CC(=O)OC[C@H]1O[C@H](C#Cc2ccccc2)C=C[C@@H]1OC(C)=O		21% [at 8.59 µM]
C1CC[C@H]([C@@]23C[C@H](C[C@H]4CCCN[C@H]42)[C@@H]2CCCCN2C3)NC1	12.6 µM (active)	
C=CCN1C(=O)N(Cc2ccccc2)c2ccccc2S1(=O)=O		inactive
COc1ccc2[nH]cc(CCNc3ncnc4ccc(-c5ccccc5CN(C)C)cc34)c2c1	10 µM (active)	
CC(C)(CO)CNC(=O)c1ccc2[nH]c(O)c(N=Nc3ccc(S(N)(=O)=O)cc3)c2c1		inactive
C=C/C1=C/Cc2ccccc2[C@H](C[N+](=O)[O-])C(C(=O)OC)(C(=O)OC)C1		inactive
O=c1c(CN2CCOc3ccc(CN4CCC(Oc5cccnc5)CC4)cc3C2)coc2ccccc12	11.2 µM (active)	
C[C@H]1CCC[C@@]2(C)CCCC[C@]12O		inactive
O=C1CCC[C@@H]2CC(N3CCCCC3)C[C@@H]3CCN1[C@H]23 (stereo partly drawn)		inactive
COC(=O)C1(C(C)=O)CC2=CC[C@H]3C(=O)N(c4ccccc4)C(=O)[C@H]3[C@@H]2Cc2ccccc2[C@@H]1C[N+](=O)[O-] (stereo partly drawn)		inactive
CC[N+](C)(CC)CCC[n+]1c(-c2ccccc2)c2cc(N)ccc2c2ccc(N)cc21	7.08 µM (active) and 2.82 µM (active)	
O=C1OCCN1C(=O)[C@H]1[C@H](c2ccccc2)C(c2ccc(F)cc2)=NN1c1ccccc1		inactive
CCCCN1CC(CO)Oc2cccc(F)c2S1(=O)=O (stereo not drawn)		inactive
Clc1ccc(C(Cn2ccnc2)OCc2ccsc2Cl)c(Cl)c1 (stereo not drawn)		inactive
COc1ccc2c(c1)CO[C@H]([C@H](O)CBr)[C@H]2C=Cc1ccccc1		-15.4% [at 8.59 µM]
C[C@@H]1[C@@H](c2ccccc2)Oc2c(Cl)cccc2S(=O)(=O)N1Cc1ccc(Cl)cc1		inactive
